From PubChem
Mtb UGM inh: blocks M. tuberculosis UGM enzyme. 320,000 tested, 0.06% active. purified UGM, fluorescence polarization probe displacement. P9WIQ1. inhibition, % at 10 µM; in the data active means inhibition above about 10%, passing the limit was not always enough; inconclusive means no clear call, values can overlap the other calls
Target sequence (P9WIQ1 whole entry, looked up): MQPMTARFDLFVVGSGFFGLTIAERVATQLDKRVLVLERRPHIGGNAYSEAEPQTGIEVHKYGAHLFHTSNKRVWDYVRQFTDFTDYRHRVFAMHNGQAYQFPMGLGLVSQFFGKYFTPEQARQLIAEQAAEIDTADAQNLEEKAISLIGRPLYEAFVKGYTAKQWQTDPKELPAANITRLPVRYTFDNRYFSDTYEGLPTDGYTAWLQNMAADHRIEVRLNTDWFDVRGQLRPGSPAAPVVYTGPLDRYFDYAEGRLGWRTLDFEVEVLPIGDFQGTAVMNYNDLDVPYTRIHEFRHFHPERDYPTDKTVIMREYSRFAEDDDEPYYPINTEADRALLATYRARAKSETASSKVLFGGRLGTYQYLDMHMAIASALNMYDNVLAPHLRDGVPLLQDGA
RecA intein inh: inhibitors of M. tuberculosis RecA intein splicing; P9WHJ3; cell-free RecA intein splicing, fluorescence; inhibition, % (concentration not given with the values); 290,000 tested, 0.75% active; AID 2221; in the data active means inhibition above about 30%; inconclusive means no clear call, values can overlap the other calls;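 further: 0% = vehicle wells and 100% = reference inhibitor control wells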
Rv3671c inh: inhibitors of M. tuberculosis serine protease Rv3671c | inhibition, % at 5.96 µM | AID 2606 | 320,000 tested, 0.048% active; in the data active means inhibition above about 38%;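 further: extracellular domain of Rv3671c used as enzyme; 0% = enzyme with DMSO and 100% = no enzyme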
FadD28 binding: inhibitors of Mycobacterium tuberculosis FadD28 bisubstrate binding | FadD28 bisubstrate probe binding, fluorescence polarization | inhibition, % at 12.5 µM | 360,000 tested, 0.22% active | AID 588549; in the data active means inhibition above about 8.5%, passing the limit was not always enough; inconclusive means no clear call, values can overlap the other calls
PrP UTR inh: inhibition of PrP 5' UTR reporter expression | AID 488862 | 340,000 tested, 0.35% active | inhibition, % (no concentration beside the values) | cell-based PrP 5' UTR mRNA reporter, plate reader; in the data active means inhibition above about 52%; further: 0 = median of the neutral control wells
BJeLR lethal: kills HRASV12-expressing BJeLR cells. BJeLR (HRASV12) viability, CellTiter-Glo ATP luminescence, 48 h. inhibition, % (no concentration beside the values). 300,000 tested, 0.17% active. AID 1554; in the data active means inhibition above about 50%; inconclusive means no clear call, values can overlap the other calls
PrP UTR cherry: prion 5' UTR mRNA inhibition, cherry-pick retest | shares compounds with PrP UTR inh | 1,100 tested, 48% active | cell-based prion protein 5' UTR reporter, plate reader | inhibition, % at 2.5 µM | AID 504592; in the data active means inhibition above about 54%; inconclusive means no clear call, values can overlap the other calls
* = called active by the depositor. A selection: hits, their analogues and other compounds. The true share with any hit is near 1.3%.

`O=C(c1ccc(Br)cc1)c1cc([N+](=O)[O-])ccc1N1CCCCC1` gave Mtb UGM inh 0, RecA intein inh 6, Rv3671c inh -3, FadD28 binding -3, PrP UTR inh 58*, BJeLR lethal 36 and PrP UTR cherry 94*.
Oc1ccc(/C=C/c2ccc3ccccc3n2)cc1 was read as Mtb UGM inh 0, RecA intein inh 1, Rv3671c inh 0, FadD28 binding -2, PrP UTR inh 57*, BJeLR lethal 30 and PrP UTR cherry inconclusive.
For CCc1noc(C)c1C(=O)N(C)CC(=O)Nc1cccc(OC)c1 the results were Mtb UGM inh 1, Rv3671c inh -8, FadD28 binding -3, PrP UTR inh 89* and PrP UTR cherry -2.
CN(C(=O)COC(=O)c1ccc(Cl)nc1)C1CCS(=O)(=O)C1 (configuration not stated) was read as Mtb UGM inh 0, RecA intein inh -4, Rv3671c inh 4, FadD28 binding -1, PrP UTR inh 68*, BJeLR lethal 8 and PrP UTR cherry -20.
For C[C@@H]1CN([C@@H](C)CO)C(=O)CCCn2nncc2CO[C@H]1CN(C)C(=O)NC1CCCCC1 the results were FadD28 binding 0.
Cc1ccc2ccccc2c1C(O)c1ncc(-c2ccccc2)[nH]1 (configuration not stated) was read as FadD28 binding -2.
For Cc1[nH]nc2ccc(-c3cncc(OC[C@@H](N)Cc4c[nH]c5ccccc45)c3)cc12 the results were FadD28 binding -12, PrP UTR inh 95* and PrP UTR cherry 91*.
For CCOc1ccc(NC(=O)c2cnccn2)cc1 the results were Mtb UGM inh 3, RecA intein inh -1, Rv3671c inh -2, FadD28 binding 1, PrP UTR inh -24 and BJeLR lethal 1.
Screening N/C(=N\OC(=O)c1ccccc1Cl)c1ccccn1 returned Mtb UGM inh -3, RecA intein inh -1, Rv3671c inh 7, FadD28 binding 0, PrP UTR inh 76*, BJeLR lethal 22 and PrP UTR cherry 71*.
For CC(C)N(Cc1cc2ccccc2[nH]c1=O)C(=O)c1cccc([N+](=O)[O-])c1 the results were Mtb UGM inh -2, RecA intein inh 1, Rv3671c inh 1, FadD28 binding -1, PrP UTR inh 68*, BJeLR lethal -8 and PrP UTR cherry -7.
COc1ccc(N2C(=O)C(Cl)=C(N3CCCC(C)C3)C2=O)cc1 (configuration not stated) was read as Mtb UGM inh 2, RecA intein inh 12, Rv3671c inh 5, FadD28 binding -2, PrP UTR inh -8 and BJeLR lethal 3.
For CN(C)CCCNC(=O)CC(c1ccccc1)c1ccccc1O (configuration not stated) the results were Mtb UGM inh -1, Rv3671c inh 2, FadD28 binding 0, PrP UTR inh 71*, BJeLR lethal -4 and PrP UTR cherry -18.
For O=C(O)c1cccc(N/N=C/c2ccc(OC(F)(F)F)cc2)c1 the results were Mtb UGM inh 1, RecA intein inh 1, Rv3671c inh -3, FadD28 binding inconclusive, PrP UTR inh 44 and BJeLR lethal 1.
Cn1c(=O)cc(Nc2ccccc2)[nH]c1=O was read as Mtb UGM inh 1, RecA intein inh -1, Rv3671c inh -6, FadD28 binding -2, PrP UTR inh -21 and BJeLR lethal 7.
Cc1nc(COC(=O)c2ccc(S(=O)(=O)N3CCCC3)cc2)cs1 was read as Mtb UGM inh -1, RecA intein inh 1, Rv3671c inh -6, FadD28 binding -4, PrP UTR inh 89*, BJeLR lethal 2 and PrP UTR cherry -12.
Screening O=C(COC(=O)[C@@H]1CC(O)CN1S(=O)(=O)c1ccccc1[N+](=O)[O-])c1ccccc1 (some centres not stated) returned Mtb UGM inh 4, RecA intein inh 0, Rv3671c inh 4, FadD28 binding -3, PrP UTR inh -28 and BJeLR lethal -5.
Screening Cc1ccccc1C(=O)N1CCC(C(=O)Nc2nccs2)CC1 returned Mtb UGM inh 1, RecA intein inh 0, Rv3671c inh 1, FadD28 binding -3, PrP UTR inh 88*, BJeLR lethal -9 and PrP UTR cherry -17.
Screening CCN1C(=O)CS/C1=N\S(=O)(=O)c1ccc(Cl)cc1 returned Mtb UGM inh 1, RecA intein inh 0, Rv3671c inh -1, FadD28 binding 2, PrP UTR inh -11 and BJeLR lethal -13.
Cn1c(-c2ccccc2)cc2onc(-c3ccccc3)c2c1=O was read as Mtb UGM inh -1, Rv3671c inh -4, FadD28 binding -2, PrP UTR inh 63* and PrP UTR cherry 32.
CCOC(=O)C1CCCN(C(=O)c2ccc(SC(F)(F)F)cc2)CC1 (configuration not stated) was read as FadD28 binding 0.
`CCOC(=O)Cc1[nH]nc2c1C(c1ccsc1)C(C#N)=C(N)O2` (configuration not stated) gave Mtb UGM inh 0, RecA intein inh 57*, Rv3671c inh 4, FadD28 binding 1, PrP UTR inh 53*, BJeLR lethal -1 and PrP UTR cherry -9.
CN(C(=O)c1cc2ccccc2oc1=O)C1(C)CCS(=O)(=O)C1 (configuration not stated) was read as Mtb UGM inh -1, RecA intein inh -8, Rv3671c inh 3, FadD28 binding -1, PrP UTR inh 81*, BJeLR lethal 3 and PrP UTR cherry -4.
For COc1cc(C=NCc2ccccc2)ccc1O the results were FadD28 binding -1.
Screening CCCCN(C(=O)c1cc(=O)[nH]c2ccccc12)c1c(N)n(CCCC)c(=O)[nH]c1=O returned Mtb UGM inh -3, RecA intein inh 0, Rv3671c inh 0, FadD28 binding 1, PrP UTR inh -16 and BJeLR lethal -2.
`CCOc1ccc(NS(=O)(=O)c2ccc(N)cc2)cc1` gave Mtb UGM inh -2, RecA intein inh 0, Rv3671c inh 2, FadD28 binding -1, PrP UTR inh -15 and BJeLR lethal 3.
`CCC1SC(CC)C(=O)N(CC(=O)NCc2ccc(F)cc2)C1=O` (configuration not stated) gave Mtb UGM inh 4, RecA intein inh -3, Rv3671c inh -5, FadD28 binding -1, PrP UTR inh 78*, BJeLR lethal 2 and PrP UTR cherry -19.
Cc1ccc(NC(=O)C2CCN(C(=O)c3ccccc3C)CC2)nc1 was read as Mtb UGM inh 1, RecA intein inh -1, Rv3671c inh 0, FadD28 binding -2, PrP UTR inh -15 and BJeLR lethal 8.
For C=C1C(=O)O[C@@H]2C[C@@H](C)[C@@H]3C=CC(=O)[C@@]3(C)[C@@H](OC(C)=O)[C@H]12 the results were Mtb UGM inh 1, RecA intein inh 8, Rv3671c inh 17 and BJeLR lethal -18.
